Assay outcomes deposited in PubChem BioAssay by several laboratories.
AHR act: activators of human aryl hydrocarbon receptor; P35869; AHR-responsive luciferase reporter cells, luminescence; activation, % at 5 µM; hit rate 2.5% among 320,000; AID 2796; in the data active = activation above about 47%;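 also: 0% = vehicle wells and 100% = reference agonist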
HSF-1 act: increases HSF-1 driven luciferase reporter signal | hit rate 1.7% among 300,000 | NIH3T3-HGL HSF-1 luciferase reporter, MG132, 8 h; 100% = twice DMSO control signal | AID 504408 | activation, % at 9 µM;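 active = mean replicate activation of at least 50% with a set share of replicates each reaching 50%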;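 also: 0% = median of the neutral control wells and 100% = twice that signal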
GAA850 FXN act: frataxin GAA850 promoter activation | HEK293 lucGAA850 FXN promoter luciferase reporter, 24 h; percent of 10 µM SAHA response | activation, % at 6 µM | hit rate 0.56% among 360,000;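 active = activation above the average of all compounds screened plus 3 SD, cutoff fixed separately per campaign, cut at about 7.5% in these data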;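 also: 0% = DMSO wells and 100% = 10 µM SAHA wells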
DAX1 inh: NR0B1 (DAX1) inhibition. AID 504766. HEK293 Gal4-DAX1 luciferase reporter, luminescence. inhibition, % at 6.75 µM. P51843. hit rate 0.99% among 340,000;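 active = inhibition above the mean over all tested compounds plus 3 SD, cut at about 4.2% in these data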;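 also: 0% = DAX1-transfected cells with DMSO and 100% = empty-vector control cells with DMSO; inhibition shows as a rise in luminescence from relieved DAX1 repression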
Target sequence (P51843 207-470 limits assumed): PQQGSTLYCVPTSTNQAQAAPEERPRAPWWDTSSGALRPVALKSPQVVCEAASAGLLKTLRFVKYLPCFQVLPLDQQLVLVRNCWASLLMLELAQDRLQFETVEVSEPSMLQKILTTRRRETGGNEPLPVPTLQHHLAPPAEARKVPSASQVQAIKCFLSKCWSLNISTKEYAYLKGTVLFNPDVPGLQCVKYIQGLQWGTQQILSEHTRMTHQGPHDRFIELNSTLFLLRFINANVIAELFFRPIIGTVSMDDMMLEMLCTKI
HSP90 refold inh: HSP90 refolding inhibition in rabbit reticulocyte lysate; luciferase refolding luminescence, 3 h; inhibition, % at 5.6 µM; hit rate 0.91% among 290,000; AID 1789;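 active = inhibition above the screen-wide mean plus 3 SD, computed separately per campaign, cut at about 16% in these data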;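 also: 0% = DMSO wells and 100% = 60 µM geldanamycin wells; inhibitors lower the luminescence because luciferase stays unfolded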
HSF1 inhib: HSF1 inhibition; activity change, negative = inhibition, % at 7.5 µM (by protocol); AID 2098; hit rate 0.77% among 300,000; NIH3T3-HGL HSE-luciferase, MG132-induced, luminescence 8 h; hits give low values;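 active = more than half of replicate wells show activity change below -50%, luminescence cut by over half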;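 also: luciferase reports HSF-1 transcriptional activity via heat shock element; 0% = median of DMSO wells and -100% = zero luminescence signal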
AHR act confirm: human AHR activation, confirmation. shares compounds with AHR act. human cells, AHR-responsive luciferase reporter, luminescence. hit rate 87% among 2,300. activation, % at 9 µM; in the data active = activation above about 49%;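 also: HepG2 hepatoma cells carrying a DRE-driven firefly luciferase reporter; 0% = vehicle wells and 100% = reference agonist wells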
PXR act counter: counter-screen for AHR activators: human PXR activators; shares compounds with AHR act; cell-based PXR reporter, luciferase luminescence; activation, % at 11.6 µM; hit rate 88% among 2,300; AID 434939; in the data active = activation above about 11%;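 also: human hepatoma DPX-2 cells expressing full-length human PXR; 0% = DMSO and 100% = reference agonist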
Starred values were filed as active, the others as inactive; · = no result shown. Compounds with a hit are over-represented: about 5.9% of the library has one in this group of screens.

SMILES | AHR act | HSF-1 act | GAA850 FXN act | DAX1 inh | HSP90 refold inh | HSF1 inhib | AHR act confirm | PXR act counter
Nc1nnnn1/N=C/C=C/c1ccccc1 | 0 | 7 | 4 | 0 | -4 | 5 | · | ·
O=C(NCCN1C(=O)C2C3C=CC(C3)C2C1=O)N1CCCCC1 (stereo not given) | 92* | -5 | 2 | -1 | 1 | -4 | 6 | 21*
CC(C)OCCCNC(=O)C(=O)N/N=C/c1ccc(OCc2ccccc2)cc1 | -3 | 12 | 1 | · | 0 | 4 | · | ·
CCOC(=O)Cc1nnc(Nc2ccc(C)cc2)c2ccccc12 | -1 | · | -2 | 0 | 1 | · | · | ·
COc1ccc(OC)c(Nc2nc(-c3c(C)nc4ncccn34)cs2)c1 | 22 | 27 | 5 | 0 | 4 | 10 | · | ·
COc1ccc(-c2oc3ccc(N4CCOCC4)cc3c2C#Cc2ccc(N)cc2)cc1 | 95* | 19 | -1 | -1 | · | 2 | 52* | ·
O=C(O)c1ccccc1OCCN1CCCC1=O | -3 | 2 | 0 | 1 | -2 | 1 | · | ·
N#CCC1c2ccccc2CCN1C(=O)Nc1ccc(C(F)(F)F)cc1 (stereo not given) | 103* | -4 | 1 | 0 | 0 | 6 | 100* | 181*
COc1cccc(CNc2ncnc3ccc(-c4c(C)noc4C)cc23)c1 | 8 | · | -3 | 0 | · | · | · | ·
COc1ccc(/C=N/NC(=O)c2nc(Cl)c(Cl)c(N)c2Cl)cc1COc1ccc(F)cc1F | 84* | -3 | 3 | 0 | 6 | -14 | 97* | 60*
Cn1cncc1C#Cc1c(C=O)n(C)c2ccccc12 | 114* | · | 3 | 0 | · | · | 109* | 23*
C=CCOn1c(C)c(C(C)=O)c2c3no[n+]([O-])c3ccc21 | 111* | -10 | 1 | -1 | 4 | -8 | 78* | 85*
CCOc1ccc(NCc2cc3cc(OC)ccc3[nH]c2=O)cc1 | 1 | 3 | 2 | -2 | 11 | 0 | · | ·
COC(=O)c1ccc(Cn2ccc(=O)[nH]c2=O)cc1 | · | · | -2 | -1 | · | · | · | ·
O=C(c1ccccc1)N1N=C(C(F)(F)F)CC1(O)c1ccc(F)cc1 (stereo not given) | 25 | 33 | 0 | -1 | 4 | 24 | · | ·
[O-][n+]1c2ccccc2c2n1CCN=C2c1ccc(Cl)cc1 | 102* | 5 | 4 | 2 | · | 7 | 115* | 12*
C/C(=N\NC(=O)c1ccc(Cl)cc1)c1ccc(Br)s1 | 15 | 10 | 2 | -1 | 1 | 5 | · | ·
Nc1nc(-c2ccccc2)nc2sc3c(c12)CCCC3 | 92* | 85* | 7 | 2 | -3 | 39 | 89* | 54*
O=C(NC(=S)Nc1ccc(CN2CCOCC2)cc1)c1ccc(-c2cccc(Cl)c2)o1 | 90* | -7 | 0 | 3 | 4 | -6 | 67* | 20*
CC(=O)Nc1ccc(NC(=O)CSc2ncc(C(=O)Nc3ccc(F)cc3)c(=O)n2C)cc1 | 98* | -6 | 5 | 1 | · | 16 | 127* | 21*
COc1ccc(NC(=O)C2CCCN(S(=O)(=O)c3cccs3)C2)cc1OC (stereo not given) | 1 | -13 | 0 | 0 | -1 | -1 | · | ·
CCOc1ccc(NC(=O)Nc2cccc(C)n2)cc1 | 80* | 23 | 5 | 1 | -4 | 3 | 71* | 18*
O=C1OCCN1c1c(-c2ccccc2)c(N2CCOCC2)nc2ccccc12 | 0 | -5 | 4 | 1 | · | -2 | · | ·
CC(=O)Nc1ccc(S(=O)(=O)N(C)CC(=O)OCC(=O)N(CC(C)C)C2CCS(=O)(=O)C2)cc1 (stereo not given) | 4 | -1 | 2 | -1 | · | -3 | · | ·
CN(C)C(=O)COc1ccc(S(=O)(=O)c2ccc(OCC(=O)N(C)C)cc2)cc1 | 102* | 13 | 1 | 0 | 1 | 6 | 6 | 9
SMILES | AHR act | HSF-1 act | GAA850 FXN act | DAX1 inh | HSP90 refold inh | HSF1 inhib | AHR act confirm | PXR act counter
COc1ccc(/C=N\NC(=O)c2ccccc2OC)cc1COc1ccccc1C | 96* | 5 | 2 | -1 | 6 | 4 | 109* | 35*
Cn1ccnc1SCc1nc2c(cnn2-c2ccccc2)c(=O)[nH]1 | 82* | 0 | -2 | 0 | 3 | 8 | 85* | 16*
Fc1cccc2sc(Nc3nnc(-c4ccccc4)o3)nc12 | 155* | 73* | 4 | -1 | -1 | 49 | 120* | 22*
O=C(N/N=C/c1cccs1)c1ccccn1 | 3 | 5 | 5 | 2 | 4 | 11 | · | ·
O=C1CCN(C(=O)c2ccc(Cl)cc2)N1 | -1 | 11 | -1 | 2 | 0 | -6 | · | ·
Cn1ncc(Cl)c1C(=O)Nc1ccc(Cl)cn1 | 143* | 21 | 0 | 1 | 1 | -1 | 129* | 29*
Cc1ccc(CSc2nc3ccccc3cc2C=O)cc1 | 82* | -3 | 6 | -1 | -1 | -6 | 72* | 15*
Cc1cc(NC(=O)Nc2cccc(Cl)c2)n(-c2ccccc2)n1 | 5 | 4 | 0 | 2 | 1 | 2 | · | ·
CCCCN(C(=O)c1ccc(N(C)S(=O)(=O)c2ccc(C)cc2)cc1)c1c(N)n(CCCC)c(=O)[nH]c1=O | 2 | 1 | 0 | -2 | · | -4 | · | ·
O=C1N=C(N2CCOCC2)S/C1=C\c1cccs1 | 3 | 28 | 2 | 1 | -5 | 15 | · | ·
COc1ccc(NC(=O)c2ccco2)cc1NC(=O)c1ccc(C)cc1 | 93* | -10 | -1 | -2 | 2 | -3 | 106* | 13*
O=C(Nc1ccccc1)N1CCc2ccccc2C1 | 103* | -6 | 4 | 2 | 1 | 17 | 132* | 16*
CCn1nc(C(=O)Nc2cccc3ccccc23)c(Cl)c1Cl | 85* | 17 | 1 | 1 | 0 | 6 | 95* | 17*
Cc1oc2ccc(O)cc2c1C(=O)c1ccc(Br)cc1 | -2 | -7 | 1 | 1 | · | 6 | · | ·
CCn1c2ccccc2c2cc(N=C3SC(CC(=O)Nc4ccccc4OC)C(=O)N3C)ccc21 (stereo not given) | 2 | 7 | 0 | 1 | 1 | -2 | · | ·
Cc1ccc(C)c(-c2ccc(=O)n(Cc3ccc(F)cc3Cl)n2)c1 | 5 | 38 | 1 | 1 | 0 | 28 | · | ·
C=CCNc1ncnc2c1[nH]c1ccc(Cl)cc12 | 110* | 48 | 4 | -4 | -3 | 31 | 113* | 44*
Fc1ccc(/C=N/NC(=S)Nc2cccnc2)cc1F | 99* | 19 | 2 | 0 | -1 | 31 | 92* | 14*
